In experiment [1] the target is Cytochrome P450 1A2 (Homo sapiens) (UniProt P05177). In words: p450-cyp1a2 (AID 410; calls by dose curve; also: potency is read from the fitted curve at half-maximal effect). In short, it runs like this: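 Luminescent readout of luciferin formed from Luciferin-ME by human CYP1A2; data normalized against complete inhibition by 57 uM furafylline. Enzyme 20nM, substrate 100uM at Km, 100mM KPO4 buffer, 60 min reaction at room temperature.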
In experiment [2] the target is Glucocorticoid receptor (Homo sapiens) (UniProt P04150). Put plainly: GR-GFP Redistribution (AID 450;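 active = compounds whose dose series gives a full or clear partial fitted curve of increased nuclear translocation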; also: potency is read from the fitted curve at half-maximal effect). The note with it: U2OS GR-GFP nuclear translocation, laser cytometry, 2 h.
Sequence of Glucocorticoid receptor (Homo sapiens) (P04150 whole entry, looked up): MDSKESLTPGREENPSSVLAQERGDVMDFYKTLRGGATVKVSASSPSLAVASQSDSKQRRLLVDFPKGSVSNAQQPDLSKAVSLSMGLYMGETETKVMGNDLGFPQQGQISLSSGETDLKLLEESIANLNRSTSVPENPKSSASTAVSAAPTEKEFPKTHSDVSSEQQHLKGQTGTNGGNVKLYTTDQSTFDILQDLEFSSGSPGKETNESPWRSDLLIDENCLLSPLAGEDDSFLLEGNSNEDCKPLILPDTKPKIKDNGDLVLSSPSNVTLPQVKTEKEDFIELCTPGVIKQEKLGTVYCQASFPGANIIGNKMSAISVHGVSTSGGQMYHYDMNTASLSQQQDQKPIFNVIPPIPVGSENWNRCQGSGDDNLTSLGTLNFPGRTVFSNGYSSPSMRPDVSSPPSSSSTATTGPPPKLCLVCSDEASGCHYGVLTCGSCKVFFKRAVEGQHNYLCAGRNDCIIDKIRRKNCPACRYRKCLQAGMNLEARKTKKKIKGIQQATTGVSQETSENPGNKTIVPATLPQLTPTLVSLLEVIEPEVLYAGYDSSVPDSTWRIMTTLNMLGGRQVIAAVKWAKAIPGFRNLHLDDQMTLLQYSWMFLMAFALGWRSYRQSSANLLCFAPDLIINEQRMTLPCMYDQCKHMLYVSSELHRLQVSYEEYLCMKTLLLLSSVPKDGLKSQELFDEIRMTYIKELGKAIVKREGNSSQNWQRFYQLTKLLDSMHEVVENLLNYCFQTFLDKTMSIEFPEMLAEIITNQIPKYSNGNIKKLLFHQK
Experiment [3] has the same target. In words: GR-EFC Redistribution (AID 451; calls by dose curve; also: potency is read from the fitted curve at half-maximal effect). The note with it: CHO-K1 GR-EFC translocation, beta-gal luminescence, 2 h. The method in brief:
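Translocation of GR-ED fusion to nuclear EA restores b-gal, read by luminescence after 1 h room-temperature detection. Engineered CHO-K1 biosensor cells, 1,000/well, exposed 2 h at 37 C to titrations up to 46 uM final.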

Experiment [4] deals with Mitogen-activated protein kinase 10 (Mus musculus) (UniProt Q61831). Put plainly: JNK3 AlphaScreen Assay (AID 530; active = well fitted curve in either direction with a large enough effect, not every such curve was filed as active;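 also: kinase came from lysate of stimulated human HepG2 cells; signal reports phosphorylation of biotinylated GST-cJun 1-79 at Ser73 with 10 µM ATP; series mostly up to about 57 µM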). In short, it runs like this: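 Compound titrations were preincubated 15 minutes at room temperature with substrate, antibody and pre-activated JNK3-containing HepG2 lysate. Reactions were started with 10 uM ATP and stopped with EDTA-containing bead buffer for AlphaScreen detection.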

Experiment [5] has as its target Ubiquitin carboxyl-terminal hydrolase 1 (Homo sapiens) (UniProt O94782). In words: Inhibitors of USP1/UAF1: Pilot qHTS (AID 504865).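 Also: rhodamine fluorescence freed from ubiquitin-rhodamine substrate followed over time; top concentration of the series differs between compounds; nearly all actives have a fitted effect of over 35% in size.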 The method in brief:
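Deubiquitinase activity followed as kinetic rhodamine fluorescence release from 150 nM Ub-Rho. 1 nM USP1/UAF1 with compound, after 15 min room-temperature preincubation, in HEPES pH 7.8 buffer containing TCEP, EDTA, BSA and Tween-20.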

The target in experiment [6] is DNA dC->dU-editing enzyme APOBEC-3G (Homo sapiens) (UniProt Q9HC16). Put plainly: qHTS for inhibitors of Vif-A3G interactions: Validation (AID 588379). The method in brief:
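HeLa cells stably expressing Vif and A3G-eYFP, 700 cells/well, incubated overnight at 37 deg C, then exposed to compound overnight at 37 deg C. Inhibition of Vif-mediated degradation read as increased yellow fluorescence (Ex 488/Em 500-530) by laser-scanning cytometry.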
A general note: In qHTS, concentration-response curves come from the screen itself.

Experiment [7] relates to Zika virus NS2B-NS3 protease. Put plainly: Primary screen GU AMC qHTS for Zika virus inhibitors (AID 1347154). Also: nearly all actives have a fitted effect of over 70% in size. The method in brief: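 Fluorogenic AMC-substrate cleavage by noncovalent NS2B-NS3 protease complex (25 nM, pH 8.0 Tris buffer with Tween 20) followed for 15 minutes at room temperature (~20% conversion). Percent inhibition from ex340/em450 signal change, fitted by 4-parameter Hill equation.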

Experiment [8] can be described thus: Primary qHTS for small molecule stabilizers of the endoplasmic reticulum resident proteome: Secreted ER Calcium Modulated Protein (SERCaMP) assay (AID 1508630). In short, it runs like this:
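GLuc-SERCaMP-expressing SH-SY5Y cells, pretreated 16 h with compound, are challenged with thapsigargin to empty ER calcium stores; after 4 h, coelenterazine is added directly to the medium and luminescence is imaged.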

The target in experiment [9] is 3',5'-cyclic-AMP phosphodiesterase 4B (Homo sapiens) (UniProt Q07343). Put plainly: qHTS Assay for Inhibitors of PDE-IV (AID 607; active = well fitted activation curve with a large enough effect in the main read-out, with a control signal flat, not every such curve was filed as active). In short, it runs like this:
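The readout is membrane depolarisation from a cAMP-sensing CNG channel, detected with a potential dye at ex 535/em 590. Cells were HEK293-derived (endogenous PDE-IV) at 1000 cells/well, titrated up to 22.9 uM final.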

Experiment [10] has as its target Cytochrome P450 3A4 (Homo sapiens) (UniProt P08684). Put plainly: qHTS Assay for Inhibitors and Substrates of Cytochrome P450 3A4 (AID 884). Also: nearly all actives have a fitted effect of over 50% in size. Also: potency is read from the fitted curve at half-maximal effect. The method in brief:
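20 nM human CYP3A4 with 25 uM Luciferin-PPXE (at KM) in 200 mM KPO4, preincubated 10 min with compound; NADPH regeneration started a 60 min RT reaction. Luciferin detected by luminescence, normalized to 57 uM ketoconazole as full inhibition.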

For experiment [11] the target is unchanged. In words: qHTS Assay for Activators of Cytochrome P450 3A4 (AID 885). Also: nearly all actives have a fitted effect of over 65% in size. Also: potency is read from the fitted curve at half-maximal effect. The method in brief:
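Steps: enzyme/substrate mix dispensed; compound added, 10 min RT; NADPH regeneration solution added, 60 min RT; luciferin detection buffer stops reaction; 20 min later luminescence measured.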

The target in experiment [12] is Cytochrome P450 2D6 (Homo sapiens) (UniProt P10635). In words: qHTS Assay for Inhibitors and Substrates of Cytochrome P450 2D6 (AID 891). Also: potency is read from the fitted curve at half-maximal effect; nearly all actives have a fitted effect of over 60% in size. In short, it runs like this: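 Human CYP2D6 (5 nM) with 30 uM Luciferin-ME EGE (at Km) in 100 mM KPO4, compound preincubated 10 min, then NADPH regeneration system for 60 min at room temperature. Luciferin read by luminescence; normalized to 1.43 uM quinidine.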
Sequence of Cytochrome P450 2D6 (Homo sapiens) (P10635 whole entry, looked up): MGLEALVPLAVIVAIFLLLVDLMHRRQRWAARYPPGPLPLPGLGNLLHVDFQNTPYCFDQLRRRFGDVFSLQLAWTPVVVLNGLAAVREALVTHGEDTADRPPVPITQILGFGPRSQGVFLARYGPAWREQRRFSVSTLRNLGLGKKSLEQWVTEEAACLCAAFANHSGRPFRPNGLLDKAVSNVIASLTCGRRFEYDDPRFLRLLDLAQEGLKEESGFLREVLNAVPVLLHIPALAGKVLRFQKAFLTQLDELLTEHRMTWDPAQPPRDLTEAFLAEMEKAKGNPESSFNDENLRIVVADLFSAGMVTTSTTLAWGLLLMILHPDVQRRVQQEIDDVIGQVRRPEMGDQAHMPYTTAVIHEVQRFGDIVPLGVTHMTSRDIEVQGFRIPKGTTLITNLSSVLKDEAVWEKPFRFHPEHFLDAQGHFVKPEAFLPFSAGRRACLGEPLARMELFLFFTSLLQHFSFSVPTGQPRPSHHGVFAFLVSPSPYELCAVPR

A number with no mark means an inactive call. Results filed as inconclusive are left out. The source made the active and inactive calls. Unless noted, calls follow the shape of the dose curve; as a rule, active = well fitted curve in the direction sought with a large enough effect; inconclusive = small, poorly fitted or top-dose-only effect, or another doubt; inactive = no such curve, though single readings can be large; an effect the other way counts as inactive or inconclusive. Bounds are passed on as bounds.

Sequence of Cytochrome P450 3A4 (Homo sapiens) (P08684 whole entry, looked up): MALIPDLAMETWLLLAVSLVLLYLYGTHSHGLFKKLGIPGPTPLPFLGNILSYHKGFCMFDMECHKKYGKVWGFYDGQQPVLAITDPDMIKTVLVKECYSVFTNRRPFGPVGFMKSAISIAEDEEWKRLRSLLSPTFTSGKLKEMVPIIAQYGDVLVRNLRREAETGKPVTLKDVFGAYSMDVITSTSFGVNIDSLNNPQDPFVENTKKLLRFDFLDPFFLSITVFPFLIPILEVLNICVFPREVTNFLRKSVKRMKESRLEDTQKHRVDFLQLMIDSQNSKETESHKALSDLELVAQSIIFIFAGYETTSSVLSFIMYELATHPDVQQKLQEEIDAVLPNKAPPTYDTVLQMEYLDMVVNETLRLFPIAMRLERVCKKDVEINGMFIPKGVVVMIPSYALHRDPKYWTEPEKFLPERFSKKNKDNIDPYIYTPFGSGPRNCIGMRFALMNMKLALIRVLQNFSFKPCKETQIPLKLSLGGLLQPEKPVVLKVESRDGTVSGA
Sequence of Cytochrome P450 1A2 (Homo sapiens) (P05177 whole entry, looked up): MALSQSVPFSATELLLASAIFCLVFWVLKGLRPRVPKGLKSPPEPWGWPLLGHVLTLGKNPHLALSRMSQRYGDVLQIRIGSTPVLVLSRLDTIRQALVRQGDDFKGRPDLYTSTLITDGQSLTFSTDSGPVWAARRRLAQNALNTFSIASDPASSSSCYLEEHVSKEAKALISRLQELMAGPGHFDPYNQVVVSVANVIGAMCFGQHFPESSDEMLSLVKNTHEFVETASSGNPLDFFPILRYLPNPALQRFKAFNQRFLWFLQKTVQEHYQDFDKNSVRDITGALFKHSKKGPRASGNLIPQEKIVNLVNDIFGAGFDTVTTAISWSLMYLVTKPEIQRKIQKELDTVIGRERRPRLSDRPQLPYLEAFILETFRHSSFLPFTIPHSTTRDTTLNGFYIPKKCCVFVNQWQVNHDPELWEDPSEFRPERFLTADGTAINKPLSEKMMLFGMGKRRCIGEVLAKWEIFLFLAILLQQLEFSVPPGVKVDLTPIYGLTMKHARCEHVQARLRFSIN
Sequence of DNA dC->dU-editing enzyme APOBEC-3G (Homo sapiens) (Q9HC16 whole entry, looked up): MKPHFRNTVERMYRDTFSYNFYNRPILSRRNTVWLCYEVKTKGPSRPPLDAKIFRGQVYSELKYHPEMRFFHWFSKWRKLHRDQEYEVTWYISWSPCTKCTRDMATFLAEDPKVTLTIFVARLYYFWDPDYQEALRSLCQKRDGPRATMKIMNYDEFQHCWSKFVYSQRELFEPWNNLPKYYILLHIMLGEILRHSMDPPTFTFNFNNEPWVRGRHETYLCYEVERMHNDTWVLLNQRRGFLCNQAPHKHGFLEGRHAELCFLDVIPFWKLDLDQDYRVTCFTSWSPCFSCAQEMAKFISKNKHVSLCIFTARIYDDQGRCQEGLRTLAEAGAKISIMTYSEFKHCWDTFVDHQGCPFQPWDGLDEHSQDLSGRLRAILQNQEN
Sequence of 3',5'-cyclic-AMP phosphodiesterase 4B (Homo sapiens) (Q07343 whole entry, looked up): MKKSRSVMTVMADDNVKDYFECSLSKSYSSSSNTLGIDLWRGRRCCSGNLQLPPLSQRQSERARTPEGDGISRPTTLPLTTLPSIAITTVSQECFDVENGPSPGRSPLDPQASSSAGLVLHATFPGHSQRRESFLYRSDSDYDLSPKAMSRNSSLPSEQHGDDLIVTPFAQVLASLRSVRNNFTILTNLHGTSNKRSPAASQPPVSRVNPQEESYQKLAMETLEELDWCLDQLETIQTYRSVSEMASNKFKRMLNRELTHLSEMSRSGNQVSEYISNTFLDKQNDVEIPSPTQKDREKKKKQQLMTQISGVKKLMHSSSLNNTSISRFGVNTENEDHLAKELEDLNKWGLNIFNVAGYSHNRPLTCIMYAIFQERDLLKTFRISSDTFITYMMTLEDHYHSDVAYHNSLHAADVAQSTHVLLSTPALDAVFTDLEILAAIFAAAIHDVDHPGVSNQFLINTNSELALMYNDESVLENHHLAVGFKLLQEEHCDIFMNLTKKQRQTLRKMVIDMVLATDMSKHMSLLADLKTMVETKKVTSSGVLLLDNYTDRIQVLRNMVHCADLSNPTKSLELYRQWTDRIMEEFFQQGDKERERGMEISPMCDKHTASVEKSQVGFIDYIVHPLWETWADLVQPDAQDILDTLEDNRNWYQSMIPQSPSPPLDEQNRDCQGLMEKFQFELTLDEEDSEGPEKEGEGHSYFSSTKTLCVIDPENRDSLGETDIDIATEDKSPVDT
Sequence of Ubiquitin carboxyl-terminal hydrolase 1 (Homo sapiens) (O94782 whole entry, looked up): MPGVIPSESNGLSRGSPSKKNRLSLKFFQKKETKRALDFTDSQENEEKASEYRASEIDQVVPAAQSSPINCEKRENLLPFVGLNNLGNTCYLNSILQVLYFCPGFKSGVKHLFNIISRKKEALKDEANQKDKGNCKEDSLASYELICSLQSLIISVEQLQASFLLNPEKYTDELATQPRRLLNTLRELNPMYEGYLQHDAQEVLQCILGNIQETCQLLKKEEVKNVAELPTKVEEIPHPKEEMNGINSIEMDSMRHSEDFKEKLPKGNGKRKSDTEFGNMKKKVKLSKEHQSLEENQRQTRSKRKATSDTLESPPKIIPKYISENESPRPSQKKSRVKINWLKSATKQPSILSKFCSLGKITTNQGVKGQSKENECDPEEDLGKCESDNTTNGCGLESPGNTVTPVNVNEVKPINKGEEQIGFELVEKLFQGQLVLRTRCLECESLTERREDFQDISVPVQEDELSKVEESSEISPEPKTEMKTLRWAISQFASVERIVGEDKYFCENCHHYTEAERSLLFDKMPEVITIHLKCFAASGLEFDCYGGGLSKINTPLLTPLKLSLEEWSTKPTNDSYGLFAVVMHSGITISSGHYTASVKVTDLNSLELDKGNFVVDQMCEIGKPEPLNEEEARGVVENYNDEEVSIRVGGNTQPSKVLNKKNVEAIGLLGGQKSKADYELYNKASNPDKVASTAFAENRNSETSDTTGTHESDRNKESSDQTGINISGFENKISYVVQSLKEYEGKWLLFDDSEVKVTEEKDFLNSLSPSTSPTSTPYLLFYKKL

As to `CCCCNC(=O)[C@@H]1Cc2ccccc2N1C(=O)[C@H](N)CC`, the Potency in experiment [1] is 20 µM (active); in experiment [2] it was more than 46 µM; in experiment [3], more than 46 µM. Also, the Potency entry in experiment [4], in experiment [5], in [6], in experiment [7] and in [8] was “inactive” each time.
`COc1ccc(OC)c2c(=S)c3ccccc3[nH]c12`: the Potency in experiment [1] was 0.0631 µM (active); in experiment [2], more than 46 µM; in experiment [3], more than 46 µM; in experiment [10] it was 7.94 µM (active). Also, the Potency entry in [9], in [11], in experiment [7] and in experiment [8] was “inactive” each time.
For the compound `CS(=O)(=O)c1ccc(-c2cc(Br)sc2-c2ccc(F)cc2)cc1`, the Potency in [1] is 0.398 µM (active); in experiment [2], more than 46 µM; in experiment [3] it was more than 46 µM. The Potency result in experiment [4], in [11], in [6], in experiment [7] and in experiment [8] was “inactive” each time.
On to `Cc1nc2ccc(NC(=O)Nc3ccnc4cccnc34)cc2o1`, for which the Potency was 1 µM (active) in [1], more than 46 µM in experiment [2] and more than 46 µM in [3]. Further, the Potency result in experiment [9], in experiment [11], in [6], in [7] and in experiment [8] was “inactive” in each case.
As for `CCCN(C/C=C\I)[C@@H]1CCc2cccc(O)c2C1`, the Potency was 2.51 µM (active) in experiment [1], more than 46 µM in experiment [2], more than 46 µM in experiment [3] and 25.1 µM (active) in [11]. Besides, the Potency result in experiment [4], in experiment [10], in experiment [6], in [7] and in [8] was “inactive” throughout.
In the case of `C=CCN1CCN(c2nc3ccccc3nc2C#N)CC1`, the Potency in experiment [1] is 0.1 µM (active); in experiment [2] it was more than 46 µM; in [3], more than 46 µM; in [12], 1.26 µM (active). Besides, the Potency entry in experiment [9], in experiment [11], in experiment [6], in [7] and in experiment [8] was “inactive” in each case.
For the compound `CNCCCCCCCCSc1nc(C(C)C)ccc1C(=O)c1cccs1`, the Potency is 31.6 µM (active) in experiment [1]; more than 46 µM in experiment [2]; more than 46 µM in [3]; 2.51 µM (active) in [10]; 0.0063 µM (active) in experiment [12]. In addition, the Potency entry in experiment [4], in experiment [11], in [7] and in experiment [8] was “inactive” each time.
Turning to `Nc1nc(NCCc2ccc(O)cc2)nc2nc(-c3ccco3)nn12`, the Potency in experiment [1] was 31.6 µM (active); in experiment [2] it was more than 46 µM; in experiment [3], more than 46 µM. The Potency result in experiment [9], in experiment [11], in [5], in [6], in experiment [7] and in experiment [8] was “inactive” each time.
Regarding `O=S(=O)(NCCCCCCc1ccccc1)c1cccc2c(Cl)cccc12`, the Potency in experiment [1] is 15.8 µM (active); in [2], more than 46 µM; in [3], more than 46 µM; in experiment [10], 2.51 µM (active). Moreover, the Potency entry in [11], in [6], in experiment [7] and in experiment [8] was “inactive” throughout.
Take `O=C1C(=O)N(Cc2ccc(Cl)c(Cl)c2)c2ccccc21`: the Potency was 12.6 µM (active) in [1], more than 46 µM in experiment [2], more than 46 µM in experiment [3] and 3.98 µM (active) in experiment [12]. Further, the Potency entry in experiment [11], in experiment [6], in [7] and in experiment [8] was “inactive” throughout.

The values above are taken from PubChem BioAssay (NCATS).
